# Bioassay records from PubChem.
# GPR151 ag: activates the human receptor GPR151 | activation, % at 11.2 µM | PathHunter beta-arrestin GPR151 cells, luminescence | 650,000 compounds, 1% hits; in the data active = activation above about 4.9%;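 also: 0% = median of compound wells and 100% = cells with positive control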
# Target sequence (Q8TDV0 whole entry, looked up): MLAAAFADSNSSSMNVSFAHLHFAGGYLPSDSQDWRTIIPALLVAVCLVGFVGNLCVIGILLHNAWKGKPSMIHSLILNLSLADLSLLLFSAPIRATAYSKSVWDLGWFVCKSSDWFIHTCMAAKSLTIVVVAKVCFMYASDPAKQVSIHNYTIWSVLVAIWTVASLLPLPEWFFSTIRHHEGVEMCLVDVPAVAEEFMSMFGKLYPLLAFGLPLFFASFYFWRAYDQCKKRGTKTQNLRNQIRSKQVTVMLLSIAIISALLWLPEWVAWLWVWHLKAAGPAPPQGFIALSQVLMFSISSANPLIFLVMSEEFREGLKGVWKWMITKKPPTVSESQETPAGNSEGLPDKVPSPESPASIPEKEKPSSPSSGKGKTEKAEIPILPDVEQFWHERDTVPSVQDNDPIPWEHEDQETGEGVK
# FBW7 activator: human FBW7 E3 ligase activation, primary screen | Q969H0 | AlphaScreen FBW7–phospho-cyclin E peptide binding, activator screen | normalized activity (activation), % at 26.1 µM | 650,000 compounds, 0.13% hits | AID 1259310; in the data active = normalized activity above about 1.9%;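 also: purified mutant Fbw7 with reduced substrate affinity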
# TEAD-YAP inh: TEAD-YAP interaction inhibition | HEK-TIYL cells, TEAD-Gal4/YAP UAS-luciferase luminescence | inhibition, % at 9.12 µM | 640,000 compounds, 1.4% hits | AID 1259422; in the data active = inhibition above about 32%;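 also: 0% = median of test compound wells and 100% = reference inhibitor wells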
# MITF inh: inhibitors of human MITF; AlphaScreen MITF homodimerization, bead proximity signal; 650,000 compounds, 0.91% hits; AID 1259374; inhibition, % at 2.6 µM; O75030; in the data active = inhibition above about 50%;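 also: 0% = vehicle wells with protein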
# GPR151 conf act: confirmation of human GPR151 activators. shares compounds with GPR151 ag. GPR151 PathHunter beta-arrestin cells, luminescence, 90 min; % of EA-reagent control over plate median. activation, % at 11.2 µM. 6,700 tested, under 10 active. AID 1508609;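 active = mean percent activation across replicates above the confirmation screen cutoff of 4.91%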
# GPR119 counter: counter-screen for GPR151 activators: effect on human GPR119; shares compounds with GPR151 ag; 6,700 compounds, 0.3% hits; GPR119 PathHunter beta-arrestin cells, luminescence, 90 min; 0 = compound-well median, 100 = enzyme-acceptor control; activation, % at 11.2 µM;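 active = mean percent activation in the counterscreen above 29.09%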;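 also: counterscreen on off-target GPR119 to flag nonselective hits from the GPR151 activator screen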
# * marks the source's active call; other numbers are inactive results; . = no result given. Shown are actives, neighbours in structure and some others; about 3.4% of the full set was active somewhere.
SMILES,GPR151 ag,FBW7 activator,TEAD-YAP inh,MITF inh,GPR151 conf act,GPR119 counter
COc1cc(NC(=O)c2cc(Cl)ccc2[N+](=O)[O-])c(OC)cc1Cl,1.1,-0.2,5.8,-0.3,.,.
CCCCC(C)(C)[C@H](O)/C=C/[C@H]1C=CC(=O)[C@@H]1C/C=C\CCCC(=O)O,13.0*,.,.,-3.6,1.5,-0.2
C=CCNC(=O)CN1CCC(O)(c2cccnc2)CC1,6.2*,-0.1,-8.5,-11.9,-0.6,-2.9
CCc1ccc(N(C(=O)c2csnn2)C(C(=O)NC(C)(C)CC)c2ccncc2)cc1 (stereo not drawn),21.9*,-0.1,-8.4,9.7,0.0,7.9
CC[n+]1c(/C=C2\Sc3cc(NC(C)=O)ccc3N2C)ccc2ccccc21,0.0,-0.1,10.2,13.4,.,.
Cn1c(=O)c2c(nc3n(CCc4ccccc4)c(-c4ccc(Br)cc4)cn23)n(C)c1=O,5.6*,0.1,17.6,16.2,-0.3,1.3
Cc1ccc(C(=O)CC(=O)C(=O)Nc2ncccc2O)c(C)c1,8.3*,-0.7,5.4,-24.3,0.4,8.9
O=C(NNC(=O)c1ccc(Cl)s1)Nc1ccc2c(c1)OCO2,5.2*,-0.1,-42.5,8.6,-0.2,-4.9
O=C(N1CCCC1)N1c2ccccc2Sc2ccccc21,-0.7,0.9,28.9,11.8,.,.
COc1ccc(C2CC(=O)C=C(Nc3ccc(Cl)cc3)C2)cc1 (stereo not drawn),-0.8,-0.1,-7.9,-3.9,.,.
O=C(NCC1CCC2(CCN(C(=O)c3ccncc3)CC2)O1)c1ccc2[nH]ccc2c1 (stereo not drawn),8.0*,0.0,4.9,-4.8,-0.5,11.7
CCOc1ccccc1-c1nnc(SCC(=O)NC2CCCCC2)o1,0.4,-0.2,10.1,-7.3,.,.
COc1ccc(OC(=O)c2cccc(Br)c2)cc1,1.3,0.1,-3.8,19.2,.,.
CC1=C(C(=O)Nc2ccccc2)C(c2ccccc2)C(C#N)=C(SCC(=O)Nc2cc(Cl)cc(Cl)c2)N1 (stereo not drawn),0.8,0.2,3.3,10.0,.,.
CC(=O)c1cc(C#N)c(SCCC(C)C)nc1C,7.9*,-0.1,-9.9,-12.2,-0.7,1.0
COc1cccc(NC(=O)c2ccc(-c3ccsc3)nc2N2CCOCC2)c1,9.3*,-0.2,-10.4,3.3,1.2,3.8
O=C(N/N=C/c1ccc(F)cc1)C(=O)Nc1cccc(Cl)c1,5.0*,-0.1,0.6,9.8,0.8,12.3
Cc1ccc(NC(=O)CS(=O)(=O)c2ccccc2)cc1,6.1*,0.0,-6.7,4.9,0.2,9.9
CC(=O)Oc1cccc(/C=C(\C#N)C(=O)Nc2ccc([N+](=O)[O-])cc2C)c1,6.3*,0.3,11.6,13.1,-0.8,-9.0
Cc1ccc(-c2ccc(SCC(=O)N3CCCC3)nn2)cc1,6.0*,0.1,-18.6,-8.8,0.0,9.9
c1ccc(CNc2nc(Nc3ccc(N4CCOCC4)cc3)nc3c2ncn3-c2ccsc2)cc1,3.1,0.3,-10.4,20.9,.,.
CSc1cccc(NC(=O)CN(c2ccc(F)c(Cl)c2)S(C)(=O)=O)c1,8.5*,0.1,4.0,-9.5,-0.1,4.4
COC(=O)c1cccc(Nc2nc(C)cc(C)n2)c1,12.3*,-0.2,-26.1,-4.9,-0.3,-8.8
Cc1noc(/C=C/c2cccs2)c1S(=O)(=O)N1CCCC(C(=O)N2CCCC2)C1 (stereo not drawn),0.1,-0.5,-6.4,-2.2,.,.
O=C(Nc1ccc(Cl)cn1)c1ccc(Cl)cc1Cl,7.0*,0.2,15.2,14.0,-0.3,-11.5
SMILES,GPR151 ag,FBW7 activator,TEAD-YAP inh,MITF inh,GPR151 conf act,GPR119 counter
CCC(=O)OC1(C)C(=O)C=C2C=C(c3ccc(C#N)cc3)OC=C2C1=O (stereo not drawn),5.0*,0.1,.,-18.2,0.7,6.0
Cc1ccccc1OCc1n[nH]c(=S)n1C,7.2*,-0.1,4.7,-5.8,-0.3,-0.8
CCCOC(=O)CSC1=C(C#N)C(c2ccc(O)cc2)CC(=O)N1 (stereo not drawn),0.0,0.1,-1.3,4.9,.,.
CCNC(=O)C(Cc1ccc([N+](=O)[O-])cc1)NC(=O)OCc1ccccc1 (stereo not drawn),5.6*,0.0,-10.8,-1.9,0.3,6.5
CCOC(=O)c1ccc(NC(=O)CSc2ccc(Br)cc2)cc1,7.9*,0.2,2.6,-1.5,-0.2,-4.2
c1nc(NCC2CCCO2)c2c3c(sc2n1)CCC3 (stereo not drawn),7.6*,-0.3,-0.9,-2.7,0.0,5.9
c1ccc2cc(-c3cnc4ccc(NCCCN5CCOCC5)nn34)ccc2c1,0.6,-0.5,-6.3,-18.8,.,.
COC(=O)c1sc(NC(=O)c2ccccc2Cl)c(C#N)c1C,-0.2,0.1,0.7,-8.7,.,.
COc1cccc(C2=CC(c3ccc(OC(F)F)cc3)n3ncnc3N2)c1 (stereo not drawn),-0.7,0.6,-51.8,3.3,.,.
CCOC(=O)c1c(NC(=O)CSc2nnc(CNC(=O)COc3ccc(Cl)cc3Cl)n2C)sc2c1CCCCC2,-0.2,0.0,9.7,0.9,.,.
Cc1ccc(-c2cn3c(n2)sc2cc(C(=O)N4CCC(C(N)=O)CC4)ccc23)cc1,-0.2,0.7,-39.4,5.9,.,.
CC(=O)N1CCN(c2ccc3cccc(-c4cccc(C#N)c4)c3n2)CC1,2.4,0.1,28.4,-4.3,.,.
O=C(/C=C/c1c[nH]c2ccccc12)N1CCCCC1,0.3,-0.2,-53.7,7.9,.,.
COc1ccc(C(=O)n2nc(N)c3cc4ccc(C)cc4nc32)cc1,-1.8,0.1,-37.2,10.5,.,.
CCCSCCCNC(=O)c1oc2c(c1C)-c1[nH]ncc1CC2,-0.2,0.7,-1.8,4.4,.,.
COc1ccccc1N/N=C(\C)c1ccc([N+](=O)[O-])o1,5.7*,-0.2,20.9,4.8,0.6,4.9
Cc1ccc([N+](=O)[O-])cc1S(=O)(=O)Nc1cccc(-c2cn3cccnc3n2)c1,6.1*,-0.1,-6.0,2.9,0.0,11.7
O=C1CCCN1CCn1cnc2c(NCc3cccc(C(F)(F)F)c3)nc(Nc3ccc(N4CCOCC4)cc3)nc21,5.6*,0.0,-5.0,4.4,1.5,2.7
O=C(Nc1ccc2c(c1)OCO2)Nc1ccc(Br)cn1,6.5*,0.2,-81.3,9.5,-0.5,-4.8
CC(C)(C)NS(=O)(=O)c1ccc(NC(=O)/C=C/c2ccc3c(c2)OCO3)cc1,2.6,0.2,2.9,14.2,.,.
Cn1c(NC(=O)c2ccco2)c(-c2cccs2)c(=O)c2ccccc21,6.6*,-0.1,5.9,7.2,0.1,-3.1
c1nc(NC2CC2)c2[nH]c(N3CCOCC3)nc2n1,5.0*,-0.1,3.7,8.9,-0.7,0.8
Cc1cc(SCC(=O)NC2CCS(=O)(=O)C2)n2c(nc3ccccc32)c1C#N (stereo not drawn),-0.8,0.3,11.0,14.4,.,.
O=c1c2ccccc2c2ccccc2c(=O)n1-c1cccc(-c2nc3ccccc3o2)c1,1.7,-0.1,0.0,-2.6,.,.
O=C1C(=O)N(CCN2CCOCC2)C(c2ccco2)/C1=C(/O)c1ccc(F)cc1 (stereo not drawn),6.7*,-0.1,10.1,9.1,-1.1,6.5
